From PubChem BioAssay
The list is not random: actives were taken first. Their share in the collection is about 1.3%.
3CLpro inhibitor: SARS-CoV 3CLpro protease inhibitors, primary screen, biochemical, quenched FRET | Replicase polyprotein 1ab (Severe acute respiratory syndrome coronavirus), P0C6X7 | recombinant SARS-CoV 3CLpro, quenched FRET peptide cleavage | inhibition, % at 6 µM | 290,000 tested, 0.14% active; in the data active = inhibition above about 12%
PrPC TRFRET: inhibitors of human cell surface prion protein PrPC, primary screen, cell-based, TR-FRET; TR-FRET read-out; inhibition, % at 13.8 µM; Major prion protein (Homo sapiens), P04156; AID 720596, 2013; 370,000 tested, 0.43% active; in the data active = inhibition above about 24%; note: 0% = median of the test wells and 100% = reference compound wells
CCHF vOTU inh: CCHFV vOTU protease inhibitors, primary screen, biochemical, Pep-AMC substrate, fluorescence; Crimean-Congo hemorrhagic fever virus L polyprotein viral ovarian tumor (vOTU) protease …; inhibition, % at 11.5 µM; 370,000 tested, 0.55% active; AID 651958, 2012; in the data active = inhibition above about 30%; note: 0% = vehicle wells with enzyme and 100% = no enzyme wells
PrP 5UTR inh: inhibition of PrP 5' UTR reporter expression; cell-based PrP 5' UTR mRNA reporter, plate reader; inhibition, % (no concentration beside the values); 340,000 tested, 0.35% active; in the data active = inhibition above about 52%; note: 0 = median of the neutral control wells
PrP UTR cherry: prion 5' UTR mRNA inhibition, cherry-pick retest; 1,100 tested, 48% active; cell-based prion protein 5' UTR reporter, plate reader; inhibition, % at 2.5 µM; shares compounds with PrP 5UTR inh; in the data active = inhibition above about 54%; inconclusive = no clear call, values can overlap the other calls
An asterisk follows results filed as active; ? = inconclusive; / = no result shown.

SMILES	3CLpro inhibitor	PrPC TRFRET	CCHF vOTU inh	PrP 5UTR inh	PrP UTR cherry
CCCCN(C(=O)CSc1nnc(-c2ccc(OC)cc2)n1CC)c1c(N)n(Cc2ccccc2)c(=O)[nH]c1=O	1.9	3.4	-17.0	0.2	/
CCc1ccc2c(CN(CC)Cc3nc4ccccc4c(=O)[nH]3)cc(=O)oc2c1	0.3	-4.1	7.1	-1.8	/
Cc1ccccc1C(=O)N1CCN(c2ccc(NC(=O)c3cccnc3)cc2)CC1	2.3	10.4	3.5	12.0	/
COC1=C(C)C(=O)C2=C(C1=O)C1C3CC4=C(C(=O)C(OC)=C(C)C4=O)C(CNC(=O)C(C)=O)N3C(C#N)C(C2)N1C (stereo unspecified)	/	0.8	18.9	93.8*	97.4*
C/C(=N\NC(N)=O)c1ccccc1	2.5	6.7	-4.3	72.3*	-7.0
COc1ccc(OCCC(=O)OCC(=O)Nc2cccc(S(=O)(=O)N3CCOCC3)c2)cc1	0.5	4.4	-0.1	-12.2	/
O=C(OCC(F)(F)F)c1cccc(COc2ccc3ccccc3c2)c1	-2.6	-4.0	18.9	62.9*	66.0*
Cc1ccccc1OCC(=O)NNC(=O)C1CCN(c2ncnc3sc(C)c(C)c23)CC1	/	3.7	0.7	-27.5	/
CC(C)Oc1ccc(C(CC(=O)NCCCN(C)C)c2ccc(F)cc2)cc1 (stereo unspecified)	1.9	-11.2	8.7	-18.8	/
O=C1c2ccccc2-c2nnc(-c3ccc(F)cc3)cc21	-2.3	-2.5	0.8	7.3	/
CCOc1cc(/C=C/C(=O)c2ccc3c(c2)OCCO3)ccc1OCC(=O)N(C)C	-1.4	-12.0	7.7	60.4*	-7.0
O=C(COc1ccccc1)N1c2ccccc2Sc2ccccc21	0.3	-2.3	-16.4	-19.7	/
C(=NN1CCCCCC1)c1ccc2ccccc2n1	/	0.7	3.3	93.9*	91.1*
CC(C)(C)c1csc(NC(=O)c2ccncc2)n1	1.4	4.7	8.9	-30.2	/
OCC1OC(n2ccc3c2ncn2ncnc32)C(O)C1O (stereo unspecified)	/	-5.5	10.2	/	/
CC(C)c1ccc2oc(-c3cc(N)ccc3O)nc2c1	2.0	3.6	2.3	63.3*	33.3
O[C@H]1COC2C1OC[C@@H]2O (stereo partly specified)	4.4	2.1	0.3	-18.7	/
CNC(=O)C[C@H]1C(=O)N(c2ccc(OC)cc2)C[C@@H]1CSC	/	-1.4	-1.6	/	/
CCNC(=O)OCCC12CC3CC(CC(C3)C1)C2	6.0	5.5	9.4	-12.0	/
CC1(C)CC(NC(=O)Cc2ccc(Cl)cc2)CC(C)(C)N1	0.7	0.5	-9.5	-21.5	/
COCCn1c(C)cc(C2=NNC(=NC3CC3)SC2)c1C	2.0	-6.2	-6.3	92.3*	94.0*
O=C1c2ccccc2S(=O)(=O)N1Cc1nc2ccccc2s1	0.9	1.4	-2.5	70.5*	?
Cc1cc(Cl)ccc1NC(=S)N1CCN(Cc2ccccc2)CC1	-3.2	0.8	11.3	51.1*	9.0
Cc1ccc(C(=O)N/N=C/c2ccc([N+](=O)[O-])s2)cc1	1.1	-27.4	11.6	74.6*	77.1*
O=C(Cn1c(=O)oc2ccccc21)NC(=O)NCc1ccccc1	-3.7	-4.4	-7.2	-6.8	/
SMILES	3CLpro inhibitor	PrPC TRFRET	CCHF vOTU inh	PrP 5UTR inh	PrP UTR cherry
COc1cc(/C=C2/SC(=S)N(Cc3ccccc3)C2=O)ccc1OS(C)(=O)=O	5.2	-3.0	-2.4	-7.9	/
COc1ccc(CN2C(=O)CN(S(C)(=O)=O)CC2(C)c2nnnn2C2CCCCC2)cc1 (stereo unspecified)	/	2.8	-4.1	/	/
CCCCNC(=O)C1c2cc(OC)c(OC)cc2C(=O)N(C)C1c1cccs1 (stereo unspecified)	3.2	2.0	-0.6	80.9*	-14.7
C=CCn1c(C)cc(C2=NNC(=NC(C)(C)C)SC2)c1C	-1.7	3.0	-6.3	65.4*	66.4*
OCC1OC(Oc2c[nH]c3ccccc23)C(O)C(O)C1O (stereo unspecified)	/	-5.6	2.2	67.9*	-21.7
CCC1SC(CC)C(=O)N(CC(=O)NCc2ccc(F)cc2)C1=O (stereo unspecified)	1.6	2.8	-2.7	78.1*	-19.3
CC(C)CCCCCCCCCCCCC(=O)NCC(=O)NC1C(O)C(O)C(Nc2ncnc3nc[nH]c23)OC1C(O)CO (stereo unspecified)	/	/	/	89.5*	86.3*
O=S(=O)(NCCc1ccccc1)c1ccc(F)cc1Br	/	7.3	-0.6	53.4*	-8.5
COc1ccc(N2CCN(CC(=O)NC(=O)NCc3ccccc3)CC2)cc1	/	0.5	-15.3	9.8	/
Cc1nc2ccc(C(=O)N3CCC(O)(Cc4ccccc4)CC3)cn2c1N(C)C(=O)CCc1ccccc1	/	-2.0	2.6	/	/
COc1cc(/C=C2\SC(=S)N(NC(=O)c3ccccc3O)C2=O)ccc1O	3.5	-14.1	6.9	-13.5	/
O=Cc1cn(Cc2cccc([N+](=O)[O-])c2)c2ccccc12	0.3	-7.8	-3.6	71.2*	15.8
CC1CCc2sc(C(=O)NN)cc2C1 (stereo unspecified)	8.3	1.9	5.3	-23.8	/
COC(=O)c1nn(-c2ccc3c(c2)CCN3C(C)=O)cc1O	-2.1	2.4	-81.8	81.7*	80.6*
O=C(NCCc1ccccc1)c1ccc2c(c1)OCO2	0.5	-1.4	5.2	58.1*	?
NCCCCCC(=O)N/N=C/c1coc2ccccc2c1=O	-1.2	4.5	-10.9	-7.2	/
O=C(O)c1cccc(N/N=C/c2cccs2)c1	1.7	1.6	14.2	65.2*	63.5*
Cc1ccc(CSc2nnc(-c3ccncc3)n2C)cc1	4.5	6.6	-8.3	2.0	/
CC(=O)N(/N=C1\Sc2ccccc2C1=O)c1ccc(C)cc1C	2.4	8.0	4.4	57.8*	56.2*
COc1ccc(C2/C(=C(/O)c3ccccc3)C(=O)C(=O)N2c2ccccn2)cc1OC (stereo unspecified)	-2.5	-6.1	-6.6	-32.5	/
C[C@@H]1O[C@@H](O[C@@H]2C=C3CC[C@@H]4C(CC[C@]5(C)[C@@H](c6ccc(=O)oc6)CC[C@]45O)[C@@]3(C)CC2)[C@H](O)[C@H](O)[C@H]1O (stereo partly specified)	/	-7.1	12.9	94.0*	89.7*
O=C(O)c1cccc(COc2ccc(CO)cc2Cl)c1	/	6.3	1.9	93.3*	92.7*
COc1ccc(S(=O)(=O)Cc2ccc(C(=O)N3CCOCC3)o2)cc1	-1.6	-3.8	-4.3	70.9*	-0.9
COc1ccc2c(c1)/C(=C/c1cc(OC)c(OC)c(OC)c1)C(=O)N2	/	1.6	-6.5	64.2*	73.1*
COC(=O)c1ccc(Oc2cc(C)nc(-n3nc(C)cc3C)n2)cc1	0.8	11.8	-5.2	59.0*	89.0*
COc1cc([C@@H]2c3cc4c(cc3[C@H](O)[C@H]3COC(=O)[C@H]23)OCO4)cc(OC)c1OC	-1.3	10.8	8.1	67.0*	85.5*
CCOc1ccc(NC(=O)CSc2nnc(-c3ccccc3)n2N)cc1	0.9	1.8	5.1	-23.3	/
Cn1c(=O)oc2cc(S(=O)(=O)N3CCC(C(=O)N4CC=C(c5ccccc5)CC4)CC3)ccc21	-4.2	-4.1	-3.6	61.2*	-5.2
CCc1ccn2cc(-c3ccc4c(c3)OCO4)nc2c1	-0.3	-1.3	-47.0	74.4*	83.9*
CCN(CC(=O)Nc1ccccc1C(F)(F)F)C(=O)c1cc(-c2cccs2)nn1-c1ccccc1	8.1	-4.5	3.4	11.0	/
